# The campaign covered roughly 1,300 compounds. About 240 (18%) were called active. Roughly 8% stayed inconclusive and do not appear here. No rule for the calls is given here. The list is a sample of the results. Entries with a potency or affinity are not part of this list.
# Experiment: toxicity to human hepatoma HepG2 cells – cell-based, cherry-picked samples, cytotoxicity control, dose response (AID 1159577)
# Settings: HepG2 cytotoxicity counterscreen, plate reader; series mostly up to 19.5 µM
row,Structure (SMILES),outcome
1,CCC(=O)N1CCC2(CC1)CN(Cc1cc(F)ccc1F)[C@@H](CO)c1[nH]c3cc(OC)ccc3c12,inactive
2,COc1ccccc1C#Cc1ccc([C@@H]2[C@H](C#N)N(C(=O)C3CCCC3)[C@H]2CO)cc1,inactive
3,COc1cccc(C#Cc2ccc([C@H]3[C@@H](C#N)N(C(=O)C4CCCC4)[C@@H]3CO)cc2)c1,inactive
4,COc1ccccc1C#Cc1ccc([C@H]2[C@@H](C#N)N(C(=O)C3CCCCC3)[C@H]2CO)cc1,inactive
5,COc1cccc(C#Cc2ccc([C@@H]3[C@@H](C#N)N(C(=O)C4CCCCC4)[C@H]3CO)cc2)c1,inactive
6,COCC(=O)N1CC2(C1)CN(Cc1ccccc1F)[C@@H](CO)c1[nH]c3cc(OC)ccc3c12,inactive
7,C[C@H](CO)N1C[C@H](C)[C@@H](CN(C)C(=O)C2CCCCC2)Oc2ncc(/C=C/c3ccccc3)cc2C1=O,inactive
8,O=C(C[C@H]1C=C[C@H](NC(=O)Cc2ccccn2)[C@H](CO)O1)NCCc1ccccc1,inactive
9,C[C@H]1CN([C@@H](C)CO)S(=O)(=O)c2ccc(C#Cc3ccccc3)cc2O[C@@H]1CN(C)C(=O)C1CC1,inactive
10,O=C(C[C@H]1C=C[C@@H](NC(=O)Nc2ccccc2F)[C@H](CO)O1)NCc1ccc(-c2ccccc2)cc1,inactive
11,OC[C@@H]1Nc2ccc(C#Cc3cccc(F)c3)cc2[C@@H]2NCC[C@H]12,inactive
12,O=C(c1cccc(F)c1)N1CC[C@H]2[C@H](CO)Nc3ccc(C#Cc4cccc(F)c4)cc3[C@H]21,inactive
13,COc1ccccc1C#Cc1ccc2c(c1)[C@H]1NCC[C@H]1[C@@H](CO)N2,inactive
14,O=C(c1ccccc1F)N1CC[C@H]2[C@H](CO)Nc3ccc(C#Cc4ccc(F)cc4)cc3[C@H]21,inactive
15,COc1ccc(CN2C[C@@H](C)[C@H](OC)CN(C)C(=O)c3ccc(NC(=O)c4nc5ccccc5s4)cc3OC[C@H]2C)cc1,inactive
16,CCCN(C)C[C@@H]1Oc2cc(C#Cc3ccccc3)ccc2S(=O)(=O)N([C@@H](C)CO)C[C@@H]1C,inactive
17,COc1cccc(NC(=O)N2[C@@H](CO)[C@H](c3ccccc3)[C@@H]2CNCC(C)C)c1,inactive
18,O=C(c1cccc(F)c1)N1CC(=O)N2[C@H](CO)[C@H](c3ccc(-c4cccnc4)cc3)[C@H]2C1,inactive
19,CO[C@H]1CN(C)C(=O)c2cc(NC(=O)c3cc(C)on3)ccc2OC[C@H](C)N(C(=O)C2CC2)C[C@H]1C,inactive
20,COc1ccc2c3c(n(C)c2c1)[C@@H](CO)N(C(=O)C1CC1)CC31CN(C(=O)Nc2cccc(F)c2)C1,inactive
21,C[C@H](CO)N1C[C@H](C)[C@@H](CN(C)C(=O)c2ccccc2F)Oc2ncc(C#Cc3cccc(F)c3)cc2C1=O,inactive
22,COCC#Cc1ccc([C@H]2[C@H](CO)N3C(=O)CN(C(=O)CN4CCOCC4)C[C@@H]23)cc1,inactive
23,COc1ccc(C#Cc2ccc3c(c2)[C@@H]2[C@@H](CCN2C(=O)C2CCCC2)[C@H](CO)N3)cc1,inactive
24,CC(C)(C)[S@@](=O)N1Cc2cc(C(=O)NCCN3CCCCC3)nc(-c3cccc(-c4ccc(C#N)cc4)c3)c2[C@H]1CCO,inactive

row,Structure (SMILES),outcome
1,CN1CCN(C(=O)C[C@H]2C[C@@H]3c4cc(NC(=O)Nc5ccc(C(F)(F)F)cc5)ccc4O[C@@H]3[C@@H](CO)O2)CC1,inactive
2,COCC(=O)N1CC2(C1)CN(C(=O)CN1CCOCC1)[C@@H](CO)c1c2c2ccc(OC)cc2n1C,inactive
3,CCCN(C)C[C@H]1Oc2cc(C#Cc3cccnc3)ccc2S(=O)(=O)N([C@H](C)CO)C[C@H]1C,inactive
4,CO[C@H]1CN(C)C(=O)c2ccc(NC(=O)CC(F)(F)F)cc2OC[C@@H](C)N(CC2CC2)C[C@H]1C,inactive
5,CCCC#Cc1ccc2c(c1)O[C@H](CN(C)C(=O)Nc1ccc(OC)cc1)[C@H](C)CN([C@H](C)CO)S2(=O)=O,inactive
6,N#Cc1ccc(-c2ccc3c(c2)[C@@H]2[C@@H](CCN2C(=O)C2CCC2)[C@@H](CO)N3)cc1,inactive
7,COc1ccc(CN2CC3(C2)CN(Cc2ccc4c(c2)OCO4)[C@H](CO)c2[nH]c4cc(OC)ccc4c23)cc1,inactive
8,COc1ccc2c3c([nH]c2c1)[C@@H](CO)N(C(C)=O)CC31CN(C(=O)CN2CCOCC2)C1,inactive
9,COc1ccc2c3c([nH]c2c1)[C@@H](CO)N(C(=O)CN(C)C)CC31CCN(CC2CCCCC2)CC1,inactive
10,COc1ccc(CN2CC3(CN(C(C)=O)C3)c3c([nH]c4cc(OC)ccc34)[C@@H]2CO)cc1,inactive
11,CO[C@H]1CN(C)C(=O)c2cc(NC(=O)c3ccccc3F)ccc2OC[C@H](C)N(C)C[C@H]1C,inactive
12,COc1ccccc1CNC(=O)C[C@H]1C[C@@H]2c3cc(NC(=O)Nc4ccc(C(F)(F)F)cc4)ccc3O[C@@H]2[C@H](CO)O1,inactive
13,C[C@H]1CN([C@@H](C)CO)C(=O)Cc2cc(NC(=O)CCC(F)(F)F)ccc2O[C@H]1CN(C)S(C)(=O)=O,inactive
14,COc1ccccc1C#Cc1ccc2c(c1)[C@H]1[C@H](CCN1C(=O)CN1CCOCC1)[C@@H](CO)N2,inactive
15,CO[C@@H]1CN(C)C(=O)c2ccc(NC(=O)Nc3ccccc3F)cc2OC[C@@H](C)N(CC2CC2)C[C@H]1C,inactive
16,C[C@H](CO)N1C[C@H](C)[C@H](CN(C)C(=O)Cc2ccncc2)Oc2cc(C#CC3CCCC3)ccc2S1(=O)=O,inactive
17,COc1ccc(CN2C[C@@H](C)[C@@H](OC)CN(C)C(=O)c3cc(NC(=O)c4nc5ccccc5s4)ccc3OC[C@H]2C)cc1,inactive
18,CCCN(C)C[C@@H]1Oc2cc(C#Cc3ccncc3)ccc2S(=O)(=O)N([C@H](C)CO)C[C@@H]1C,inactive
19,COc1ccc(NC(=O)N(C)C[C@@H]2Oc3cc(-c4ccc(C)cc4)ccc3S(=O)(=O)N([C@H](C)CO)C[C@H]2C)cc1,inactive
20,CCS(=O)(=O)N1CCCCN2[C@H](CO)[C@H](c3ccc(C#Cc4ccccc4OC)cc3)[C@@H]2C1,inactive
21,CCC(=O)Nc1ccc2c(c1)OC[C@@H](C)N(Cc1cccc(F)c1)C[C@@H](C)[C@H](OC)CN(C)C2=O,inactive
22,CCCNC(=O)Nc1ccc2c(c1)OC[C@@H](C)N(Cc1ccccc1)C[C@@H](C)[C@H](OC)CN(C)C2=O,inactive
23,COCC(=O)N1[C@H](C#N)[C@@H](c2ccccc2C2=CCCC2)[C@@H]1CO,inactive
24,COc1ccc2c3c(n(C)c2c1)[C@H](CO)N(C(=O)Nc1ccc(F)cc1)CC31CN(C(=O)c2ccc3c(c2)OCO3)C1,inactive

row,Structure (SMILES),outcome
1,C[C@H]1CN([C@@H](C)CO)C(=O)c2ccccc2-c2ccccc2CO[C@H]1CN(C)Cc1cccc(C(F)(F)F)c1,inactive
2,C[C@H]1CN([C@@H](C)CO)C(=O)c2ccccc2-c2ccccc2CO[C@H]1CN(C)Cc1ccc(-c2ccccc2)cc1,inactive
3,C[C@H]1CN([C@@H](C)CO)C(=O)c2ccccc2-c2ccccc2CO[C@H]1CN(C)Cc1ccc(Oc2ccccc2)cc1,inactive
4,C[C@@H]1CN([C@H](C)CO)C(=O)c2ccccc2-c2ccccc2CO[C@@H]1CN(C)Cc1ccc(C(F)(F)F)cc1,inactive
5,C[C@@H]1CN([C@@H](C)CO)C(=O)c2ccccc2-c2ccccc2CO[C@H]1CN(C)C(=O)Nc1cccc(C(F)(F)F)c1,inactive
6,C[C@@H]1CN([C@H](C)CO)C(=O)c2ccccc2-c2ccccc2CO[C@H]1CN(C)C(=O)Nc1cccc(C(F)(F)F)c1,inactive
7,C[C@H](CO)N1C[C@H](C)[C@H](CN(C)C(=O)Nc2ccc(N3CCCCC3)cc2)OCc2cnnn2CCCC1=O,inactive
8,CCCC(=O)N1CC2(C1)CN(Cc1ccccc1F)[C@H](CO)c1c2c2ccc(OC)cc2n1C,inactive
9,COc1ccc2c3c([nH]c2c1)[C@@H](CO)N(Cc1cccc(Cl)c1)CC31CCN(C(C)=O)CC1,inactive
10,CN(C)c1ccc2c(c1)[C@@H]1C[C@H](CC(=O)N3CCc4ccccc4C3)O[C@@H](CO)[C@@H]1O2,inactive
11,CO[C@@H]1CN(C)C(=O)c2ccc(NC(=O)NC3CCCCC3)cc2OC[C@@H](C)N(CCc2ccccc2)C[C@H]1C,inactive
12,O=C(Nc1ccc(F)cc1)N1C[C@H]2[C@@H](c3ccccc31)[C@@H](CO)N2Cc1cocn1,inactive
13,COc1ccc(NC(=O)N2CC3(C2)CN(C(=O)C2CCC2)[C@H](CO)c2c3c3ccc(OC)cc3n2C)cc1,inactive
14,C/C=C/c1ccccc1[C@H]1[C@@H](C#N)N(C(=O)NC2CCCC2)[C@H]1CO,inactive
15,COc1ccc(-c2ccc3c(c2)[C@H]2[C@H](CCN2C(=O)C2CCCC2)[C@H](CO)N3C)cc1,inactive
16,COc1ccc(-c2ccc3c(c2)[C@H]2[C@H](CCN2C(=O)NC2CCCC2)[C@H](CO)N3C)cc1,inactive
17,O=C(c1ccc(F)cc1)N1CC(=O)N2[C@H](C1)[C@@H](c1ccc(-c3cccnc3)cc1)[C@@H]2CO,inactive
18,CCCNC(=O)Nc1ccc2c(c1)C(=O)N(C)C[C@H](OC)[C@@H](C)CN(C(=O)C1CCOCC1)[C@H](C)CO2,inactive
19,CO[C@@H]1CN(C)C(=O)c2ccc(NC(=O)Nc3ccccc3F)cc2OC[C@@H](C)N(Cc2ccccc2F)C[C@H]1C,inactive
20,O=C1CN(S(=O)(=O)c2ccccc2)C[C@@H]2[C@H](c3ccc(C#CCc4ccccc4)cc3)[C@@H](CO)N12,inactive
21,Cc1ccccc1S(=O)(=O)N1CC(=O)N2[C@H](CO)[C@H](c3ccc(C#CC4CC4)cc3)[C@@H]2C1,inactive
22,Cc1ccccc1S(=O)(=O)N1CC(=O)N2[C@H](CO)[C@H](c3ccc(C#CCC4CCCC4)cc3)[C@H]2C1,inactive
23,O=C1CN(S(=O)(=O)c2ccccc2)C[C@H]2[C@H](c3ccc(C#CCc4ccccc4)cc3)[C@@H](CO)N12,inactive

# Reference: PubChem BioAssay AID1159577 (Broad Institute, 2015)
